Only some compounds are listed: those with a hit (about 3.3% of all), similar ones and a draw of the others.
VACV mCherry inh: vaccinia inhibition (mCherry reporter); Vaccinia virus mCherry reporter infection, fluorescence; actives 0.63% (n = 310,000); Potency, µM (titrated, usually from 36.5 µM), for the others: top-dose activity change, negative = inhibition, most hits filed as inhibitors; AID 720579; calls by dose curve; tested in A549 cells; further: nearly all actives have a fitted effect of over 35% in size
HCV inh: inhibitors of hepatitis C virus infection. Potency, µM (top dose mostly 41.8 µM), inactives show at the highest dose activity change, negative = inhibition, actives largely listed as inhibitors. Huh7.5.1 HCVcc-Cre infection, luciferase reporter, 44 h. actives 3.4% (n = 340,000). AID 651820; active means well fitted inhibition curve with a large enough effect; inconclusive means small, poorly fitted or top-dose-only effect, or another doubt; inactive means no such curve, though single readings can be large or run the other way
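Infectious HCVcc-Cre (~0.5 moi) was added to cells just after compound, with cells seeded 4 h earlier at 1,000 per well. Luciferase activity after 44 h culture reported infection; substrate was incubated 15 min at room temperature before reading.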
Vaccinia Venus: inhibitors of vaccinia virus (Venus reporter); Vaccinia virus Venus reporter expression, fluorescence; Potency, µM (top dose mostly 36.5 µM), inactives show at the top dose activity change, negative = inhibition, actives largely listed as inhibitors; actives 0.46% (n = 330,000); calls by dose curve; tested in A549 cells; further: nearly all actives have a fitted effect of over 30% in size
* = called active by the depositor; i = inactive; u = inconclusive; x = no result shown; [ ] = remark or other dose. On the % scale 0 is the no-effect control and ±100 the full control effect; potency means the concentration at half of the fitted maximal effect.

SMILES	VACV mCherry inh	HCV inh	Vaccinia Venus
Oc1cccc(C=NN=C2c3ccccc3-c3ccccc32)c1	u	u	-27%
CCCCOC(=O)CSc1nc(N)c(C#N)c(-c2ccc(OCC)cc2)c1C#N	-10%	8%	-4%
NCC12CC3CC(C1)CC(c1ccc(Br)cc1)(C3)C2	u	13µM*	22µM*
CC(NC(=O)C1CC1)c1nnc2n1CCN(Cc1cccc(F)c1F)CC2 (stereo not given)	-16%	x	-13%
ICC[n+]1csc2ccccc21	11%	x	15%
Cc1ccc(CSCC(=O)N2CCN(c3cc(Cl)ccc3C)CC2)cc1	-6%	x	-11%
CCOc1cc(/C=N\Nc2ncc(F)c(N3CCOCC3)n2)ccc1Oc1nc(Cl)ncc1F	i	10µM*	-24%
CCOc1cc(N2CCOCC2)c(OCC)cc1NC(=O)c1cc(C)cc(C)c1	-4%	3.5µM*	-5%
C=C(NNC(C)=O)c1ccc(O)cc1	-13%	x	-17%
Cc1ccccc1-c1nc(CN2CCC(C(=O)NC3CCCCC3)CC2)c(C)o1	i	-4%	-8%
CCN1CCN(Cc2cccc(Oc3ccc(Cl)cc3)c2)CC1	-1%	13µM*	u
COc1ccc(NC(=O)N2CCCC(c3nc(-c4ccc(OC)cc4)no3)C2)cc1 (stereo not given)	i	22µM*	-21%
COc1cc(N/N=C(\C)c2ccc(O)c(C)c2)nc(-c2ccccc2)n1	u	u	-20%
COc1ccc2c(c1)/C(=C/c1cnc[nH]1)C(=O)N2	3.5µM*	u	7.1µM*
O=C(NCc1ccc(Cl)cc1)c1ccc2ccccc2n1	u	-18%	5%
COc1ccccc1C1NC(=O)NC(C)=C1C(=O)OCc1ccccc1 (stereo not given)	-16%	-28%	-15%
Fc1ccccc1-c1csc(=Nc2cccnc2)n1CCCn1ccnc1	-10%	22µM*	-21%
Cc1ccc(C(=O)N(C)CC(=O)Nc2cccc(F)c2)cc1S(=O)(=O)N1CCCCC1	i	-18%	-9%
CCc1cc2c(NCc3ccco3)ncnc2s1	-29%	16µM*	-21%
O=C(NNC(=O)c1ccccc1-c1ccccc1C(=O)O)c1ccccc1	i	12%	5%
COC(=O)CC1Oc2ccc(Cl)cc2-n2cc(-c3ccc(F)cc3)nc21 (stereo not given)	-14%	x	-11%
CC(C)c1cccc(-c2ccc3c(c2)S(=O)(=O)c2cccc(C(=O)NCc4ccccc4Cl)c2C3=O)c1	u	-4%	13µM*
CSc1nnc2c(n1)[nH]c1c(C)cccc12	-15%	-18%	-29%
Cc1ccc(C)c(N2CCN(C(=O)CCS(=O)(=O)c3ccc4c(c3)CCN4C(=O)C3CC3)CC2)c1	i[7.34 µM]	u	-12%[7.34 µM]
CCSc1nnc2c(n1)OC(c1ccc(C)cc1)N(C(C)=O)c1ccccc1-2 (stereo not given)	-14%	x	-8%
SMILES	VACV mCherry inh	HCV inh	Vaccinia Venus
CCOc1ccc(N(C)S(=O)(=O)c2ccc3[nH]cc(C(=O)NCCOC)c(=O)c3c2)cc1	i	-27%	-8%
O=C(Nc1nnc(C2=COCCO2)o1)c1cccc([N+](=O)[O-])c1	-17%	18%	-10%
CC(C)(C)C1=C(C#N)C(c2cccnc2)C(C#N)=C(N)O1 (stereo not given)	-18%	16%	-10%
COc1ccc(OC)c(S(=O)(=O)N2CCC(C(=O)NCc3ccncc3)CC2)c1	-8%	15%	-13%
O=C(COC(=O)COc1cccc(C(F)(F)F)c1)Nc1ccc(N2CCOCC2)cc1	x	10%	x
Cc1c(C(=O)c2ccccc2)oc2ccc3ccccc3c12	-8%	u	5%
CC(=O)N(c1ccc(Cl)cc1)c1cn(C(C)=O)c2ccccc12	-5%	4%	-13%
COc1cccc(CNCc2ccc(OC)cc2OC)c1	x	-6%	x
Cc1ccc(C)c(N2CCN(C(=O)C3CCCN(S(=O)(=O)c4c(C)noc4C)C3)CC2)c1 (stereo not given)	12%	11µM*	-20%
CCc1noc(-c2ccc(N(C)Cc3ccc(OC)cc3)c([N+](=O)[O-])c2)n1	-21%	x	-12%
COc1cccc(C2CC(c3ccc(Br)cc3)=NN2C(=O)c2ccncc2)c1OC (stereo not given)	14µM*	u	u

Compound activity as filed in PubChem.
